Our source for the outcome and AC50 values is PubChem BioAssay (EPA / NIEHS).

A short description of test [1]: CCTE_Shafer_MEA_dev_per_burst_interspike_interval: CCTE's Neural Network Formation Assay for Burst Interspike Interval, Shafer Lab (AID 2284044).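 Also: mean spike spacing inside bursts as AUC over recordings on days 5 7 9 12.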 The procedure, abridged:
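Neurons from rat cortex plated onto PEI-coated MEA wells with laminin […] at 1.5 x 10^5 cells/well, then treated from day 0. Media and compound fully replaced on DIV 5 and 9. Extracellular spontaneous firing recorded four times; interspike interval per burst summarised as AUC.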

A short description of test [2]: CCTE_Shafer_MEA_dev_burst_duration_mean: CCTE's Neural Network Formation Assay for Mean Burst Duration, Shafer Lab (AID 2284045).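 As to AC50: curve fitted for loss meaning shorter burst duration than DMSO.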 The procedure, abridged:
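Primary rat cortical neurons on PEI-coated 16-electrode MEA wells, exposed from plating through day 12 with compound renewed at DIV 5 and 9; spontaneous activity recorded days 5, 7, 9, 12. Well-mean burst duration collapsed as trapezoidal AUC, fitted for loss versus DMSO.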

The nature of test [3]: CCTE_Shafer_MEA_dev_interburst_interval_mean: CCTE's Neural Network Formation Assay for Mean Interburst Interval, Shafer Lab (AID 2284046).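 Also: well-mean interburst interval of bursting electrodes as AUC over four recording days; curve fitted for decrease in interburst interval relative to DMSO.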 The procedure, abridged:
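Developing rat cortical networks on 48-well MEAs receive compound from the day of plating. Burst intervals from each active electrode are averaged per well, and AUC over the recording days is fitted in the negative direction against DMSO.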

Test [4] is described as follows: CCTE_Shafer_MEA_dev_inter_network_spike_interval_mean: CCTE's Neural Network Formation Assay for Mean Inter-network Spike Interval, Shafer Lab (AID 2284047). The procedure, abridged:
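Rat cortical cultures, 1.5 x 10^5 cells/well on 48-well MEA plates; continuous exposure days 0–12, medium and compound refreshed DIV 5, 9. Mean time between consecutive network-spike peaks; AUC across DIV 5/7/9/12; DMSO baseline, negative fitting direction.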

The nature of test [5]: CCTE_Shafer_MEA_dev_network_spike_number: CCTE's Neural Network Formation Assay for Number of Network Spikes, Shafer Lab (AID 2284048).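 Also: synchronized bursts across electrodes counted on days 5 7 9 12 and integrated as AUC.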 The procedure, abridged:
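Primary rat cortical neurons were seeded at 1.5 x 10^5 cells/well on PEI-coated 16-electrode MEA wells with laminin, exposed from plating day 0, compound renewed at DIV 5 and 9. Network spikes were recorded on days 5, 7, 9, 12 and summarized as trapezoidal AUC versus DMSO.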

Test [6] is described as follows: CCTE_Shafer_MEA_dev_network_spike_peak: CCTE's Neural Network Formation Assay for Mean Number of Electrodes in Network Spike, Shafer Lab (AID 2284049). An outline of the steps:
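Continuous 12-day exposure of rat cortical cultures, starting at plating, on MEA plates. Endpoint: electrodes participating in network-spike peaks, AUC across DIV 5–12, DMSO as negative control.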

Test [7] can be described thus: CCTE_Shafer_MEA_dev_spike_duration_mean: CCTE's Neural Network Formation Assay for Mean Spike Duration, Shafer Lab (AID 2284051). An outline of the steps: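 Readout is the average length of network spikes, clustered firing across electrodes, summed over DIV 5, 7, 9 and 12 as area under the curve. Neurons from rat cortex developed networks on MEA plates under continuous 12-day exposure.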

Test [8] is described as follows: CCTE_Shafer_MEA_dev_network_spike_duration_std: CCTE's Neural Network Formation Assay for Standard Deviation of Network Spike Duration, Shafer Lab (AID 2284052).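 Also: hits are decreases in network spike duration SD versus DMSO vehicle.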 An outline of the steps: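 Read-out is the trapezoidal area-under-the-curve across recordings made on days 5, 7, 9 and 12, fitted in the negative direction against DMSO baseline. Neurons were primary rat cortical cells treated from day 0, with treatment renewed at each feed.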

The nature of test [9]: CCTE_Shafer_MEA_dev_per_network_spike_spike_number_mean: CCTE's Neural Network Formation Assay for Mean Number of Spikes in a Network Spike, Shafer Lab (AID 2284053). An outline of the steps: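 Continuous twelve-day exposure of developing rat cortical networks grown over 16 microelectrodes per well; spontaneous firing is captured at four time points, and the per-network-spike spike number is integrated over development by trapezoidal AUC.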

A short description of test [10]: CCTE_Shafer_MEA_dev_per_network_spike_spike_percent: CCTE's Neural Network Formation Assay for Percent of Spikes in a Network Spike, Shafer Lab (AID 2284054). An outline of the steps: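 Primary rat cortical neurons on 16-electrode MEA wells (PEI-coated, laminin at plating), exposed from day 0 with renewal at DIV 5 and 9; spikes within 0.05 s of network-spike peaks over total spikes, AUC across days 5, 7, 9, 12.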

Test [11] can be described thus: CCTE_Shafer_MEA_acute_AB: CCTE's Alamar Blue Assay for Cytotoxicity in the Neural Acute Assay, Shafer Lab (AID 2284069; active = hit-call score of the fitted dose curve at least 0.9, where 1 is the maximum;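 also: active compounds lower the viability signal compared with DMSO wells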). The procedure, abridged: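 Metabolic activity in chemically exposed rat cortical neurons (MEA cultures, day 13/15 post-plating) measured via CellTiter Blue resazurin reduction, 544/590 nm fluorescence; fitted relative to DMSO, with signal loss indicating reduced viability.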
A general note: The colour change of resazurin is a common sign of viable cells or microbes.

The nature of test [12]: CCTE_Shafer_MEA_acute_LDH: CCTE's Lactate Dehydrogenase Assay for Cytotoxicity in the Neural Acute Assay, Shafer Lab (AID 2284086; active = hit-call score of the fitted dose curve at least 0.9, where 1 is the maximum;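 also: active means LDH release rises above DMSO vehicle level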). The procedure, abridged: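 Rat cortical neurons cultured on microelectrode arrays; baseline 40-min recording, compound added, second 40-min recording; medium then sampled for released LDH (colorimetric kit, 490 nm). DMSO = negative control.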

The nature of test [13]: CCTE_Shafer_MEA_dev_mutual_information_norm: CCTE's Neural Network Formation Assay for Mutual Information Normalization, Shafer Lab (AID 2284091). An outline of the steps: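 Rat cortical cultures, 48-well MEA, continuous exposure DIV 0–12 with full media/compound change DIV 5 and 9. Readout: inter-electrode mutual information, AxIS adaptive spike detection; AUC across DIV 5/7/9/12 recordings; DMSO baseline, negative fitting direction.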

A short description of test [14]: CCTE_Shafer_MEA_dev_correlation_coefficient_mean: CCTE's Neural Network Formation Assay for Mean Correlation Coefficient, Shafer Lab (AID 2284093). An outline of the steps: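 Read-out: well-mean correlation coefficient of spike trains between electrode pairs, collapsed over four recording days as trapezoidal area-under-the-curve. Developing rat cortical neuron networks grown on MEAs received test chemical continuously from plating.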

The test system of test [15] is DIO2 (gene 1734). Description: CCTE_GLTED_hDIO2: CCTE's human Deiodinase 2 (DIO2) Inhibition Assay, Great Lakes Toxicology and Ecology Division (GLTED) Lab (AID 2284050; active = hit-call score of the fitted dose curve at least 0.9, where 1 is the maximum). An outline of the steps: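 hDIO2 enzyme + test chem, 3 h → free iodide from substrate; step 2: Sandell-Kolthoff (Ce IV reduction by As, iodide-catalysed), spectrophotometric read. Triplicate plates; DMSO = baseline.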

Test [16] relates to DIO3 (gene 1735). As to the kind of experiment: CCTE_GLTED_hDIO3: CCTE's human Deiodinase 3 (DIO3) Inhibition Assay, Great Lakes Toxicology and Ecology Division (GLTED) Lab (AID 2284055; active = hit-call score of the fitted dose curve at least 0.9, where 1 is the maximum;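 also: potency is for inhibition seen as loss of released iodide signal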). The procedure, abridged: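 Absorbance from the Sandell-Kolthoff reaction reports iodide released by human DIO3 during a 3-hour incubation with chemical. Inhibition scored as signal loss against DMSO controls.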

Test [17] is described as follows: CCTE_Shafer_MEA_dev_LDH: CCTE's Lactate Dehydrogenase Assay for Cytotoxicity in the Neural Network Formation Assay, Shafer Lab (AID 2284068; active = hit-call score of the fitted dose curve at least 0.9, where 1 is the maximum;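 also: exposure for twelve days from plating with re-dosing on DIV 5 and 9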). The procedure, abridged:
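Cytotoxicity companion to network-formation recordings: rat cortical neurons received compound over 12 days of development, re-dosed at DIV 5 and 9 feeds. Viability was inferred from LDH enzyme activity relative to DMSO.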

Test [18] in a line: IUF_NPC1b_proliferation_BrdU_72hr: Leibniz Research Institute for Environmental Medicine (IUF) 72-hour Neural Progenitor Cell Bromodeoxyuridine (BrdU) Proliferation Assay (NPC1b) (AID 2284207). The procedure, abridged: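 hNPC spheres (primary, GW 16-19 fetal cortex), single sphere/well, EGF+FGF medium; 72 h compound, no renewal; BrdU pulse last 16 h; luminescent ELISA; activity vs DMSO baseline; growth-factor withdrawal as positive control.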

A short description of test [19]: IUF_NPC1a_proliferation_area_72hr: Leibniz Research Institute for Environmental Medicine (IUF) 72-hour Neural Progenitor Cell Proliferation Area Assay (NPC1a) (AID 2284208). An outline of the steps: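 Spheres of 0.3 mm are plated singly in growth-factor medium and exposed from day 0. After three days at 37C and 5% CO2, sphere area is measured by phase contrast imaging, with activity referenced to DMSO.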

Broadly, the AC50 is the concentration at which the activity in the assay is half-maximal.

The structures appear in SMILES notation. Results filed as inconclusive are left out. The source made the active and inactive calls. The calls were made as follows, unless noted: active = hit-call score of the fitted dose curve at least 0.9, where 1 is the maximum; inactive = score below 0.9.

On to `Clc1ccccc1C(c1ccccc1)(c1ccccc1)n1ccnc1`, for which the call in [1], in [2], in test [3], in test [4], in test [5] and in test [6] was inactive. In addition, the outcome in [7], in [8], in test [9], in test [10], in [11] and in [12] was inactive. In addition, the call in [13] and in [14] was inactive.
Consider `Cc1c2ccccc2c(C)c2c1ccc1ccccc12`, for which the compound was classed as inactive in test [11] and in [12].
On to `CCCCCCCCCCCC[N+](C)(C)C`, for which the AC50 in [15] was 96.4 µM (active); in [16] it was 119 µM (active).
Regarding `CCCCCCCCCCCO`, the AC50 in [16] is 152 µM (active).
On to `CN(C)c1ccc(C(=C2C=CC(=[N+](C)C)C=C2)c2ccc(N(C)C)cc2)cc1`, for which the AC50 in test [15] is 134 µM (active); in [16], 22.6 µM (active); in [11], 11.2 µM (active); in test [12], 7.76 µM (active).
For `CC(C)(c1cc(Br)c(O)c(Br)c1)c1cc(Br)c(O)c(Br)c1`, the outcome in test [1], in test [2], in test [3], in test [4], in test [5] and in test [6] was inactive. Further, the outcome in test [7], in test [8], in test [9], in test [10], in test [17] and in test [11] was inactive. Also, the outcome in test [13], in [14], in test [18] and in [19] was inactive. In addition, the AC50 in test [15] was 48.6 µM (active); in test [16] it was 37.8 µM (active).
`O=C(O)c1ccccc1-n1cc(C(=O)O)c(=O)c2cc(Nc3c(F)cc(F)cc3Cl)c(Cl)cc21`: the outcome in [11] and in [12] was inactive.
With `CCN(CC)C(=O)c1cc(S(=O)(=O)Cc2ccccc2)c(N2CCC(c3ccccc3)CC2)cc1N(CC)CCN(C)C`, the values for the AC50 in [15] and in test [16] were 37 µM (active) and 53.4 µM (active), respectively. Besides, the result in test [11] and in test [12] was inactive.
Take `Oc1ccccc1`: the call in [1], in test [3], in test [4], in [5], in test [6] and in [7] was inactive. In addition, the compound was called inactive in test [8], in test [9], in [10], in [17], in test [13] and in test [14]. Further, the AC50 in [2] is 6.18 µM (active).
Turning to `c1ccc2ccccc2c1`, the compound was called inactive in test [1], in test [2], in test [3], in test [4], in [5] and in test [6]. Also, the result in test [7], in [8], in test [9], in test [10], in test [17] and in test [13] was inactive. Also, in test [14], the result was inactive.
For `COc1cccc([C@H](O)C2CCN(CCc3ccc(F)cc3)CC2)c1OC`, the result in [11] and in test [12] was inactive.
Turning to `NC(=O)c1nc(-c2cccc(-c3cc(F)ccc3OCC(F)(F)C(F)(F)F)c2)n[nH]1`, the AC50 in test [15] is 100 µM (active); in [16], 182 µM (active). The outcome in test [11] and in test [12] was inactive.
On to `CC1=CC(=O)/C(=C(/C)O)C(=O)O1`, for which the compound was called inactive in [11] and in test [12].
For the compound `CC[C@@H]1C[C@H](N(Cc2cc(C(F)(F)F)cc(C(F)(F)F)c2)C(C)=O)c2cc(C(F)(F)F)ccc2N1C(=O)OC(C)C`, the compound was classed as inactive in [11].
On the same count and under the same terms, in the case of `C[C@]12CC[C@@H]3c4ccc(O)cc4CC[C@H]3[C@@H]1CC[C@H]2O` it was “inactive”.
Take `O=CCCCC=O`: the AC50 in test [15] is 91.3 µM (active); in test [16], 9.03 µM (active).
For `CCCCCCCCOC(=O)c1cc(O)c(O)c(O)c1`, the AC50 is 143 µM (active) in test [15] and 76.5 µM (active) in test [16]. Besides, the call in test [11] and in [12] was inactive.
